An excerpt weighted towards active compounds, which were near 8.3% of everything screened.
HCMV inh: human cytomegalovirus inhibition; HFF cells, HCMV-luciferase reporter, 72 h; hits give low values; activity change, negative = inhibition, % at 57.5 µM; 4.5% of 410,000 active; in the data active = activity change below about -60%; inconclusive = no clear call, values can overlap the other calls; inactive = above about -39%
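Compounds were evaluated in HFFs infected with an HCMV luciferase reporter virus (MOI 1 PFU/cell). Luciferase in lysates collected 72 h post infection served as the replication measure.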
LASV entry inh: Lassa virus entry inhibition; 1.2% of 300,000 active; Potency, µM (top dose mostly 37.9 µM), without a hit: at the top dose activity change, negative = inhibition, most hits filed as inhibitors; Lassa virus pseudotype entry inhibition, cell reporter; AID 540256; calls by dose curve; tested in HEK293 cells; also: potency is read from the fitted curve at half-maximal effect; nearly all actives have a fitted effect of over 50% in size
FMDV antiviral: foot and mouth disease virus antiviral activity | FMDV antiviral cell-based qHTS | Potency, µM (top dose mostly 57.9 µM), inactives show at the top dose activity change, negative = inhibition, actives largely listed as inhibitors | 1.2% of 410,000 active; calls by dose curve; tested in HEK293T cells; also: read-out not given here; potency is read from the fitted curve at half-maximal effect; nearly all actives have a fitted effect of over 45% in size
MARV entry inh: blocks Marburg virus binding to or entry into cells | Marburg virus pseudotyped entry inhibition, cell reporter | Potency, µM (highest dose often 37.8 µM), for the others: top-dose activity change, negative = inhibition, most hits filed as inhibitors | 1.8% of 300,000 active | AID 540276; calls by dose curve; tested in HEK293 cells; also: potency is read from the fitted curve at half-maximal effect
FBPA Giardia inh: blocks Giardia fructose-bisphosphate aldolase activity; purified Giardia FBPA; Potency, µM (doses to about 59.6 µM), without a hit: top-dose activity, negative = inhibition, actives largely listed as inhibitors; 0.71% of 290,000 active; AID 2451; also: potency is read from the fitted curve at half-maximal effect; nearly all actives have a fitted effect of over 55% in size
Target sequence (A8B2U2 whole entry, looked up): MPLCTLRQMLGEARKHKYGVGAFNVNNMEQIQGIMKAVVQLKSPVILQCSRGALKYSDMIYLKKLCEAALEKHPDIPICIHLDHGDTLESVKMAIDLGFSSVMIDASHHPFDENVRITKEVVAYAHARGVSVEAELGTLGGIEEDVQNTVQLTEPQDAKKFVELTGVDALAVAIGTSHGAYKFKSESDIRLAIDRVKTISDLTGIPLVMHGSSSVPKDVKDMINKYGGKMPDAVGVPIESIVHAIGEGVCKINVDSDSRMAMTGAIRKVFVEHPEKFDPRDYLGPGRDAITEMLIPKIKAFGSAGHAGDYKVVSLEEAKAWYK
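Giardia FBPA (40 nM reagent) was preincubated 10 min at RT with compound (up to 57.5 uM final), then substrate plus GAPDH/TPI/NAD/arsenate coupling system with diaphorase/resazurin was added; resorufin fluorescence (525/598 nm) was read after 20 min.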
HCV inhibitor: HCV inhibition; 3.4% of 340,000 active; Huh7.5.1 HCVcc-Cre infection, luciferase reporter, 44 h; Potency, µM (top dose mostly 41.8 µM), inactives show top-dose activity change, negative = inhibition, hits mostly inhibitors; also: potency is read from the fitted curve at half-maximal effect
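Antiviral activity was scored by luciferase reporter output from cells infected with HCVcc-Cre (~0.5 moi) in presence of compound, 44 h infection period, cells seeded 1,000/well 4 h prior.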
Active calls of the source: *; [ ] = another dose, or the depositor's remark. Unless noted, calls follow the shape of the dose curve; as a rule, active = well fitted curve in the direction sought with a large enough effect; inconclusive = small, poorly fitted or top-dose-only effect, or another doubt; inactive = no such curve, though single readings can be large; an effect the other way counts as inactive or inconclusive. % is scaled to controls: 0 for no effect and ±100 for the full control effect.

Screening Cc1cc(C(=O)COC(=O)c2ccc3c(c2)OCO3)c(C)n1Cc1cccs1 returned HCMV inh -19, LASV entry inh inconclusive, FMDV antiviral -14%, MARV entry inh -26%, FBPA Giardia inh 3% and HCV inhibitor -8%.
CC(Oc1ccc(Br)cc1)C(=O)Nc1cc(Cl)ccc1N1CCN(C)CC1 (centres undefined) was read as HCMV inh -4, LASV entry inh inconclusive, FMDV antiviral -10%, MARV entry inh 8.9µM* and HCV inhibitor inconclusive.
For COc1ccc2[nH]c(=O)c(CN(Cc3ccco3)Cc3nnnn3Cc3ccccc3)cc2c1 the results were HCMV inh -31, LASV entry inh -13%, FMDV antiviral -16%, MARV entry inh -18%, FBPA Giardia inh -24% and HCV inhibitor -8%.
For CCN1CCN(C(c2cccc(OC)c2)c2c(O)cc(C)n(Cc3ccco3)c2=O)CC1 (centres undefined) the results were HCMV inh 27, LASV entry inh -3%[46.1 µM] and FMDV antiviral 0%.
`COc1ccc(CN(C)Cc2c(O)ccc3ccccc23)cc1` gave HCMV inh 18, LASV entry inh 15%[46.1 µM], FMDV antiviral -10%, MARV entry inh 2%[46.1 µM], FBPA Giardia inh -3% and HCV inhibitor 2%.
`NCCCCCCNS(=O)(=O)c1cccc2ccccc12` gave FMDV antiviral 40% and FBPA Giardia inh 0%.
For CN(C)CC/C=C1/c2ccccc2Sc2ccc(Cl)cc21 the results were HCMV inh -24, FMDV antiviral inconclusive, FBPA Giardia inh -6% and HCV inhibitor 14µM*.
For Cc1ccc(Cl)cc1NC(=O)CSC1=Nc2ccccc2C2=NC(Cc3ccccc3)C(=O)N12 (centres undefined) the results were HCMV inh inconclusive, LASV entry inh inconclusive and FMDV antiviral -1%.
For Oc1[nH]c2ccc(Br)cc2c1N=NC(=S)N1CCOCC1 the results were HCMV inh -100*, FMDV antiviral 3.2µM*, FBPA Giardia inh inconclusive and HCV inhibitor 11µM*.
CCCc1nc2ccc(NC(=O)CC(C)(C)C)cn2n1 was read as HCMV inh 50.
`CCc1noc(C)c1C(=O)N1CCOc2ccc(CN3CCCC(C(=O)c4cccnc4)C3)cc2C1` (centres undefined) gave FMDV antiviral -6%.
For O=S(=O)(/C=C/c1ccccc1)N1CCN(c2nc(-c3cccnc3)nc3ccccc23)CC1 the results were HCMV inh inconclusive, LASV entry inh inconclusive, FMDV antiviral -20%, MARV entry inh 11µM*, FBPA Giardia inh -1% and HCV inhibitor inconclusive.
`O=C(Nc1ccc(-c2csc(Nc3cccc(C(F)(F)F)c3)n2)cc1)c1ccccc1` gave HCMV inh -83*, FMDV antiviral inconclusive, FBPA Giardia inh -7% and HCV inhibitor inconclusive.
Cc1oc2c(C)c3oc(=O)c(CCC(=O)NCCCn4ccnc4)c(C)c3cc2c1C was read as HCMV inh -37, FMDV antiviral -13%, FBPA Giardia inh 24% and HCV inhibitor 10µM*.
CC(C)c1cccc(-c2csc(C(O)c3ccc(F)c(F)c3)n2)c1 (centres undefined) was read as HCMV inh -70* and FMDV antiviral 4%.
c1ccc(Oc2cccc(CN3CCCCC3)c2)cc1 was read as HCMV inh -27, LASV entry inh -16%, MARV entry inh inconclusive, FBPA Giardia inh -1% and HCV inhibitor inconclusive.
`CCCCn1c2c(cc(C(=O)OC)c1=O)C(=O)CCC2` gave HCMV inh 0, FMDV antiviral -17% and HCV inhibitor 6%.
`CCC(C)Oc1cc(-c2ccnc(Nc3cccc(Cl)c3)n2)ccn1` (centres undefined) gave HCMV inh -86*, FMDV antiviral -2%, FBPA Giardia inh 3% and HCV inhibitor 12%.
CC[C@@H](c1ccccc1)n1c(=O)n2n(c1=O)[C@H]1[C@H](O)[C@H]3O[C@@H]3/C(=N/OC/C=C(\C)CCC=C(C)C)[C@@H]1CC2 was read as FBPA Giardia inh 0%[12.9 µM].
For CC12CCC3C(CCC4(O)CC(O)CCC34C=NO)C1(O)CCC2C1=COC(=O)C1 (centres undefined) the results were HCMV inh -98*, LASV entry inh 0.25µM*, FMDV antiviral inconclusive, MARV entry inh 0.18µM* and HCV inhibitor 2µM*.
COc1ccc(C(=O)C[n+]2ccc(N(C)C)cc2)cc1 was read as HCMV inh -68*, LASV entry inh inconclusive, FMDV antiviral -26%, MARV entry inh 2%[46.1 µM], FBPA Giardia inh -1% and HCV inhibitor inconclusive.
For COCCN=c1scc(-c2cc(OC)c(OC)c(OC)c2)n1/N=C/c1c(C)[nH]c2ccccc12 the results were HCMV inh 44, LASV entry inh inconclusive, FMDV antiviral inconclusive, MARV entry inh 11µM*, FBPA Giardia inh -4% and HCV inhibitor 8.9µM*.
Screening O=C(NCc1cccnc1)c1ccc(-c2cc3ccccc3oc2=O)cc1 returned HCMV inh -66*, FMDV antiviral -6%, FBPA Giardia inh 0% and HCV inhibitor inconclusive.
Screening Cc1oc2c(Cl)c(Cl)c(O)c(CN(C)C)c2c1C(=O)c1ccc(Cl)cc1 returned HCMV inh -69*, FMDV antiviral inconclusive, FBPA Giardia inh inconclusive and HCV inhibitor inconclusive.
For FC(F)(F)c1nnc(Nc2ccc(Cl)cc2)s1 the results were HCMV inh -38, LASV entry inh -34%, FMDV antiviral inconclusive, MARV entry inh -10%[46.1 µM], FBPA Giardia inh -14% and HCV inhibitor inconclusive.
Screening O=C(Nc1ccc(Cl)cc1)c1cnn2c1NC(c1ccccc1)=CC2c1ccccc1 (centres undefined) returned HCMV inh -102*, LASV entry inh 16%[46.1 µM] and FMDV antiviral -8%.
Cc1ccc(S(=O)(=O)NCCC(=O)NCCCSc2ccccc2)cc1 was read as HCMV inh -75*, FMDV antiviral 3% and HCV inhibitor inconclusive.
`CN1CCN(C2=Cc3ccccc3Sc3cc(F)ccc32)CC1` gave HCMV inh 25, LASV entry inh -10%, FMDV antiviral -22%, MARV entry inh inconclusive, FBPA Giardia inh -5% and HCV inhibitor inconclusive.
For CCC1CCCCN1CCCNC(=O)c1ccc2c(c1)N(Cc1ccc(Cl)cc1)C(=O)c1ccccc1S2(=O)=O (centres undefined) the results were HCMV inh -106*, LASV entry inh inconclusive, FMDV antiviral -14% and MARV entry inh inconclusive.
`FC(F)(F)c1cc(-c2ccc(Cl)cc2)nc(NCc2cccnc2)n1` gave HCMV inh -27, LASV entry inh -26%, FMDV antiviral inconclusive, MARV entry inh -21%, FBPA Giardia inh -2% and HCV inhibitor 11µM*.
`CCOC(=O)/C=c1/s/c(=C\c2c(OC)ccc3ccccc23)c(=O)n1CC(=O)NCC1CCCO1` (centres undefined) gave HCMV inh -87*, LASV entry inh inconclusive, FMDV antiviral -11%, MARV entry inh inconclusive and HCV inhibitor inconclusive.

High-throughput results from PubChem BioAssay.
